Bioassay records as filed in PubChem.
MITF act = MITF TRPM1 promoter activation in melanoma cells | SK-MEL-5 TRPM1-promoter luciferase, 24 h; % of positive control, neutral wells = 0 | activation, % at 12.5 µM | actives 0.75% (n = 300,000) | AID 588334;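 active = mean activation of at least 80% with every replicate also reaching 80%; inconclusive = mean reaches 80% but some replicate falls short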;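 note: 0% = neutral control wells and 100% = parthenolide positive control wells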
FGF22 binding = shifts melting point of recombinant human FGF22. recombinant FGF22 thermal shift, SYPRO orange fluorescence; percent of sucrose octasulfate shift, DMSO zero. activity (Tm shift, normalised), % at 9.99 µM. actives 1.5% (n = 340,000). AID 651658;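 active = mean Tm shift, scaled 0 neutral to 100 positive control, at about 1.3% or above, every replicate too, limit read from the data; inconclusive = no clear call, values can overlap the other calls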
AF4-AF9 inh = MLL-AF4/AF9 protein interaction inhibition | AlphaScreen, biotin-AF4 peptide binding to FLAG-AF9 | actives 0.47% (n = 350,000) | P42568 | inhibition, % at 10 µM;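 active = every replicate reaching a set inhibition limit, whatever the replicate mean, cut at about 25% in these data; inconclusive = mean inhibition reaches that limit but some replicates miss it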;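 note: 0% = plate neutral control median and 100% = total signal loss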
Target sequence (P42568 whole entry, looked up): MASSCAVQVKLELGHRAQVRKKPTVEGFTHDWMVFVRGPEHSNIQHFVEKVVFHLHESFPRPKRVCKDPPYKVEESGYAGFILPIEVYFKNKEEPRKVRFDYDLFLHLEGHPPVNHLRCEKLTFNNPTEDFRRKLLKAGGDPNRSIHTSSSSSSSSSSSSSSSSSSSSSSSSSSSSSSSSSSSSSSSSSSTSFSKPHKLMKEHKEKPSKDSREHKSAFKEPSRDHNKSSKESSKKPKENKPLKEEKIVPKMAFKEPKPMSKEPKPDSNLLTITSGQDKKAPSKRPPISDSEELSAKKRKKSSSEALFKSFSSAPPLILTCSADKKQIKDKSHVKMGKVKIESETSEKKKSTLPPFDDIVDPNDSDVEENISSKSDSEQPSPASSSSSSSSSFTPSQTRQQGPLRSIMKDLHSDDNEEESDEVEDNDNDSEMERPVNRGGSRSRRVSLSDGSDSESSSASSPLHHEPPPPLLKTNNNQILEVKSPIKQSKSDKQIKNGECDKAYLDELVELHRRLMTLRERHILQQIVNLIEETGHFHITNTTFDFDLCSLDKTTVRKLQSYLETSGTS
Wnt bcat act = Wnt/beta-catenin pathway activation; activation, % at 9.35 µM; Wnt/beta-catenin reporter cell assay, activator, plate reader; AID 743398; actives 1.2% (n = 300,000); in the data active = activation above about 30%, passing the limit was not always enough; inconclusive = no clear call, values can overlap the other calls;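 note: 0% = neutral control wells and 100% = positive control wells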
esBAF inh = blocks esBAF chromatin remodeling in mouse ES cells. Bmi1-luciferase knock-in reporter, 24 h; 100% = twice the neutral-well signal. reporter increase, % at 12.5 µM. actives 2% (n = 350,000); in the data active = activation above about 40%; inconclusive = no clear call, values can overlap the other calls;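 note: 0% = median of the plate's neutral control wells and 100% = double that signal; a rise in the Bmi1 reporter signal indicates esBAF inhibition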
SMARCA2 activ = SMARCA2 function activation, primary screen; MG213 cells, MMTV-luciferase reporter, dexamethasone, overnight; activation, % at 9.1 µM; actives 1% (n = 370,000); AID 652017; in the data active = activation above about 7.8%;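 note: 0% = vehicle wells and 100% = reference activator wells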
Numbers without * were called inactive; u = inconclusive; x = not tested or not shown. Hits are enriched below; roughly 4.3% of the tested compounds scored in any of these assays.

SMILES	MITF act	FGF22 binding	AF4-AF9 inh	Wnt bcat act	esBAF inh	SMARCA2 activ
CCCC#Cc1cnc2c(c1)C(=O)N([C@@H](C)CO)C[C@H](C)[C@@H](CN(C)C(=O)Nc1c(C)noc1C)O2	x	0	-2	x	-2	x
Cc1noc(C)c1S(=O)(=O)Nc1ccc2c(c1)C(=O)N([C@@H](C)CO)C[C@@H](C)[C@@H](CN(C)C(=O)NC(C)C)OCCCC[C@@H](C)O2	x	0	1	x	1	x
CC(=O)N1CCN(C(=O)c2ccc(-c3cccc(C(F)(F)F)c3)o2)CC1	12	0	0	-2	-1	1
CC1=CCC(COC(=O)Nc2ccccc2)CC1 (stereo unspecified)	126*	x	x	-2	84*	3
Cc1c(Cl)ccc2sc(NC(=O)C3CC3)nc12	x	0	6	7	53*	-5
O=C(O)c1ccc(NC(=O)c2cn(-c3ccccc3)nc2-c2ccc(Br)cc2)cc1	20	1.6*	-1	0	x	0
CCOC(=O)c1ccc(-n2c(CN3CCC(C(N)=O)CC3)nc3ccc([N+](=O)[O-])cc3c2=O)cc1	3	0	-13	0	17	5
COc1ccccc1C1CCN(c2ccc([N+](=O)[O-])c(OC)c2)CC1	34	0	9	2	55*	0
Cc1cc(N2CCN(C)CC2)nc2ccc(NC(=S)NCCCN3CCc4ccccc4C3)cc12	-10	0	24	-2	x	-1
O=C(Nc1ccc(F)cc1)N[C@@H]1CC[C@H](CCNS(=O)(=O)c2ccccc2F)O[C@@H]1CO	x	0	-1	x	5	x
Cc1cccc(OCC(=O)Nc2ccc(C(=O)NCC(C)C)cc2)c1	-5	44*	5	-2	2	-3
N=c1sccn1CC(=O)Nc1ccc(SC(F)F)cc1	7	43*	0	-1	-2	-3
Cn1cccc1/C=N/NC(=O)c1cc(-c2cccs2)nc2ccccc12	-29	0	32*	x	-1	0
COc1ccc(N/N=C(/C(N)=O)C2=NC(C)(C)Cc3ccccc32)cc1	9	0	37*	-1	x	-5
O=C(Nc1ccc(O)cc1)c1cc2ccccc2c(=O)s1	100*	0	-1	0	49*	3
O=C(NCCN1CCN(c2ccccc2)CC1)c1ccc2c(c1)[nH]c(=S)n1c3ccccc3nc21	-3	43*	2	-1	x	0
c1ccc(CN2CCN(Cc3nnc(-c4ccccc4)o3)CC2)cc1	-5	0	-1	1	x	7.9*
CC(SCc1ccccc1)C(=O)Nc1ccccc1 (stereo unspecified)	5	0	1	37*	-1	1
CNC[C@H]1OCCCC[C@@H](C)Oc2ccc(NC(=O)NC(C)C)cc2C(=O)N([C@@H](C)CO)C[C@H]1C	x	0	-3	x	x	x
Cc1ccc(S(=O)(=O)n2nc(-c3ccco3)nc2SCc2ccccc2)cc1	47	x	x	x	48*	0
COCC(=O)N(C)C[C@@H]1Oc2cc(C#Cc3ccccc3)ccc2S(=O)(=O)N([C@@H](C)CO)C[C@@H]1C	x	-1	5	x	3	x
O=C(C[C@H]1CC[C@H]2[C@@H](COC[C@H](O)CN2C(=O)C2CC2)O1)NCc1ccncc1	x	1	-2	x	-3	x
O=C(c1ccccc1F)N1CC(=O)N2[C@@H](CO)[C@H](c3ccc(C#Cc4ccc(F)cc4)cc3)[C@@H]2C1	x	x	-2	x	x	x
O=C(Nc1ccc2oc(-c3ccncc3)nc2c1)c1ccccc1	1	0	-2	0	11	-3
CCCNC(=O)C/C(C)=N/NC(=O)COc1ccc(C)cc1Br	-3	0	-2	1	x	-1
SMILES	MITF act	FGF22 binding	AF4-AF9 inh	Wnt bcat act	esBAF inh	SMARCA2 activ
Cc1ccc(OCC(=O)c2ccc3c(c2)CCCC3)cc1C	97*	x	x	6	18	-3
CC1(CCOCc2ccccc2)NC(=O)NC1=O (stereo unspecified)	-1	0	-8	-3	-1	-1
Cc1cc(NCc2ccccn2)n2ncc(-c3ccccc3)c2n1	x	0	x	56*	51*	-3
C[C@@H]1CN([C@H](C)CO)C(=O)c2c(c3ccccc3n2C)-c2ccccc2CO[C@@H]1CN(C)Cc1ccc(C(F)(F)F)cc1	x	1.4*	x	x	x	x
COc1ccccc1-c1cc(C(=O)N2CCOCC2)no1	105*	0	0	29	u	4
Cc1noc(C)c1NC(=O)NCC[C@@H]1CC[C@@H](NC(=O)Cc2cccnc2)[C@H](CO)O1	x	0	0	x	0	x
CCc1noc(C)c1C(=O)N(CC)c1nc2c(C)cccc2s1	-11	x	-2	-1	1	-1
Cc1ccc(C(=O)NC(=S)Nc2ccc(N3CCOCC3)cc2)c(C)c1	-8	0	2	6	-2	7.9*
O=C(CNC(=O)c1ccc(Cl)cc1)OC1CCOC1=O (stereo unspecified)	10	43*	-3	-13	x	1
COc1cc(/C=N/NS(=O)(=O)c2ccc3ccccc3c2)ccc1OCCN1CCOCC1	-11	x	x	-6	3	10*
CC1(C)Cc2c(cnn2-c2cccc(F)c2)C(NC(=O)CCN2CCCC2=O)C1 (stereo unspecified)	-4	0	-1	0	4	-1
Fc1ccccc1-c1nc(NCCCN2CCOCC2)c2ccccc2n1	5	0	1	-2	x	-1
CN(C)Cc1cc2ccccc2c2c1COC2	0	0	32*	3	5	-2
CC(C)(C)NC(=O)C(=O)N/N=C/c1cccs1	x	x	x	22	46*	2
CCOC(=O)N1CCN(C(=O)C2CCN(C(=O)c3ccccc3C)CC2)CC1	-74	1.4*	-1	-1	-10	6
O=C(COc1ccc(S(=O)(=O)NC2CCCC2)cc1)NCC1CCCO1 (stereo unspecified)	-3	43*	-2	-8	x	-2
CNC[C@H]1Oc2ccc(NC(=O)Nc3c(C)noc3C)cc2CC(=O)N([C@H](C)CO)C[C@H]1C	x	x	x	x	-2	x
COc1cccc(-c2cc3nc(Nc4ccc(OC)c(OC)c4)n(C)c(=O)c3s2)c1	x	0	3	0	53*	1
CCc1cccc2c(C(=O)COC(=O)c3ccccc3)c[nH]c12	73	0	4	-2	x	1
CC(=O)Nc1ccc2nc(-c3ccc(Br)o3)[nH]c2c1	66	x	x	-1	x	1
CC1CCCCC12NC(=O)N(CC(=O)Nc1ccccc1N1CCOCC1)C2=O (stereo unspecified)	-3	43*	-2	-1	x	1
O=C(N/N=C\c1c(O)ccc2ccccc12)c1ccc(O)cc1	x	0	-4	0	-63	-1
COc1ccccc1OCc1cc(C(=O)N(C)CCC2CCOCC2)no1	x	0	1	40*	54*	7
COCCn1nnnc1C(c1ccccc1OC)N1CCN(C(=O)c2ccco2)CC1 (stereo unspecified)	-4	2.1*	-4	1	-9	-3
